Laboratory results reported in PubChem BioAssay (NCATS).
Results filed as inconclusive are left out. The source made the active and inactive calls. Calls come from the whole dose curve; as a rule, active = well fitted inhibition curve with a large enough effect; inconclusive = small, poorly fitted or top-dose-only effect; inactive = no such curve, though single readings can be large or run the other way. Positions of bridges follow the written chain, without caps; N, C: chain ends. Non-standard residues stand in square brackets, D forms with d. Residues, ends and D or L forms follow the SMILES beside them. ξ: configuration not given here. *: point of attachment. ξDab(CH2SO3H) = NC(CCNCS(=O)(=O)O)C(=O)O; Octanoyl(6-Me) = CCC(C)CCCCC(=O)*; Dab = NCC[CH](N)C(=O)O

assay: Confirmatory screen NINDS Rhodamine qHTS for Zika virus inhibitors (AID 1347161); settings: purified enzyme assay, Rhodamine110 substrate fluorescence, 15 min; series mostly up to 114 µM; note: nearly all actives have a fitted effect of over 60% in size
From the text: Avindra Nath, Ph.D., National Institute of Neurological Disorders and Stroke (NINDS), Bethesda, MD
Radhakrishnan Padmanabhan, Ph.D., Georgetown University (GU), Washington D.C.
Zika Virus causes congenital defects, including microcephaly and is associated with Guillain-Barre syndrome, eningoencephalitis and myelitis in infected adult. […] Using a target-based approach, we hope to establish a screening paradigm to uncover novel, cell-active NS2B-NS3 protease (Zika Virus) specific inhibitors from NCATS' collection of small molecules using qHTS.
Four assay panel was created to identify potential Zika Virus inhibitors. Namely, (1) GU unlinked NS2B-NS3 AMC tagged protease qHTS, (2) GU unlinked NS2B-NS3 Rhodamine tagged protease qHTS, (3) NINDS linked NS2B-NS3 AMC tagged protease qHTS, (4) NINDS linked NS2B-NS3 Rhodamine tagged protease qHTS. Active compounds were re-acquired and re-screened to confirm inhibition. Inhibitors were further screened against various confirmatory and counterscreens in dose response format.
Early Translation Branch (ETB)
National Center for Advancing Translational Sciences (NCATS), Rockville, MD
National Institute of Health (NIH), Bethesda, Maryland
For the linked assay, Nath lab (NINDS) provided the purified linked NS2B-NS3 protease which is consists of hydrophilic domain of NS2B linked to the NS3 protease domain by a flexible (-[…]-) linker. Control compound aprotinin is obtained from Thermo Scientific (#78432; Waltham, Massachusetts). Rhodamine110 substrate ([N-Cbz]-Nle-Lys-Arg-Arg-Rhod110-Arg-Arg-Lys-Nle-[N-Cbz]) was purchased from either Genscript or Bachem.
1536-well Protease (Rhodamine110 Substrate) Assay:
Briefly, 3 microL of enzyme (25 nM final concentration), in assay buffer (10 mM Tris-HCl pH 8.0 with 0.01% Tween 20) were dispensed into a 1,536-well solid-bottom black plate (Greiner Bio One, Monroe, NC). Twenty-three nL of compounds (final concentration range 7.28 nM to 114 microM) or control Aprotinin (final concentration range 3.47 nM to 114 microM) were transferred via Wako Pin-tool (Wako Automation, Richmond, VA). Samples were incubated (room temperature, protected from light) for 15 minutes followed by a 1 microL Rhodamine110 substrate addition (1.5 microM final concentration). Plates were then immediately read on a ViewLux High-throughput CCD imager (PerkinElmer, Waltham, MA) equipped with FITC fluorescence optics (480(20) nm excitation, 540(25) nm emission), then incubated (room temperature, protected from light) for 15 minutes (~15% conversion). The change in fluorescence intensity over the 15-minute reaction period was normalized against no-inhibitor and no-enzyme controls and the resulting percent inhibition data were fitted to a 4-parameter Hill equation. Aprotinin was used as intraplate control.
Potency is the fitted concentration of half-maximal effect.

| SMILES | Potency |
| --- | --- |
| O=C(Nc1ccc(C(=O)OCc2cc(=O)n3nc(C4CC4)sc3n2)cc1)c1ccc(F)cc1 | inactive |
| O=C(O)c1c(Sc2ccccc2)c2cc(Cl)ccc2n1Cc1ccc(Cl)cc1 | 1.24 µM (active) |
| O=C(O)c1ccccc1-c1c2cc(I)c(=O)c(I)c-2oc2c(I)c(O)c(I)cc12 | 3.16 µM (active) |
| CCN(Cc1cccc(S(=O)(=O)O)c1)c1ccc(C(=C2C=CC(=[N+](CC)Cc3cccc(S(=O)(=O)O)c3)C=C2)c2ccccc2S(=O)(=O)[O-])cc1 | 3.55 µM (active) |
| COc1ccc(NS(=O)(=O)c2ccc3c(c2)[C@H]2C=CC[C@H]2[C@@H](c2ccc(C(=O)O)cc2)N3)cc1 | 3.16 µM (active) |
| Cc1cccc(C(=O)Nc2ccc(C(=O)OCc3cc(=O)n4c5c(sc4n3)CCCC5)cc2)c1 | inactive |
| COc1ccc(S(=O)(=O)c2c(Nc3cccc(Cl)c3)sc(C(=O)c3ccccc3)c2N)cc1 | inactive |
| O=C(O)c1ccc2c(ccc3nn(-c4ccc(/C=C/c5ccc(-n6nc7ccc8cc(C(=O)O)ccc8c7n6)cc5[S+](=O)([O-])[O-])c([S+](=O)([O-])[O-])c4)nc32)c1 | 6.31 µM (active) |
| CC(=O)Oc1cc2c(c(C)c1OC(C)=O)CC=C1[C@@]2(C)CC[C@@]2(C)[C@H]3C[C@](C)(C(=O)O)CC[C@]3(C)CC[C@]12C | 3.49 µM (active) |
| COC(=O)c1ccc(NC(=O)CSc2ccc(-c3sc(-c4ccccc4)nc3C)nn2)cc1 | inactive |
| CC(C)(C)c1ccc(S(=O)(=O)Nc2ccc(O)c(Sc3nc4ccccc4s3)c2)cc1 | 28.2 µM (active) |
| CC(C)c1ccc(NC(=O)c2ccc3c(O)c(S(=O)(=O)c4ccccc4)c(=O)[nH]c3c2)cc1 | 3.98 µM (active) |
| O=C(OCC#CCSc1nnc(-c2cccc3ccccc23)o1)c1cc(F)c(F)c(F)c1 | inactive |
| O=c1c(O)c(Br)ccc2c(Br)c(O)c(O)c(O)c12 | 7.94 µM (active) |
| O=C1OCC2=C1C(c1cccc(Cl)c1)CC(=O)N2c1ccc(C(F)(F)F)cc1 (stereo not given) | inactive |
| CCOC(=O)c1ccc(NC(=O)c2nc(SCc3ccc(F)cc3)ncc2Cl)cc1 | inactive |
| CC1CCN(C(c2ccc(F)cc2)c2ccc(C(C)C(=O)O)cc2-c2ccc(C(F)(F)F)cc2)CC1 (stereo not given) | 3.12 µM (active) |
| O=C(OC1Cc2c(O)cc(O)cc2OC1c1cc(O)c(O)c(O)c1-c1c(C2Oc3cc(O)cc(O)c3CC2OC(=O)c2cc(O)c(O)c(O)c2)cc(O)c(O)c1O)c1cc(O)c(O)c(O)c1 (stereo not given) | 20 µM (active) |
| CCC(C)CCCCC(=O)NC(CCNCS(=O)(=O)O)C(=O)NC(C(=O)NC(CCNCS(=O)(=O)O)C(=O)NC1CCNC(=O)C(C(C)O)NC(=O)C(CCNCS(=O)(=O)O)NC(=O)C(CCNCS(=O)(=O)O)NC(=O)C(CC(C)C)NC(=O)C(CC(C)C)NC(=O)C(CCNCS(=O)(=O)O)NC1=O)C(C)O (stereo not given) ({Octanoyl(6-Me)}-[ξDab(CH2SO3H)]T[ξDab(CH2SO3H)][Dab][ξDab(CH2SO3H)]LL[ξDab(CH2SO3H)][ξDab(CH2SO3H)]T; lactam 4-C; configuration not given here) | 12.6 µM (active) |
| O=C(OCC#CCSc1nnc(-c2ccccc2Cl)o1)c1ccc(F)cc1 | inactive |

| SMILES | Potency |
| --- | --- |
| CCOC(=O)c1ccc(NC(=O)c2ccc3c(c2)CCN3S(=O)(=O)c2ccc(Cl)cc2)cc1 | inactive |
| O=C(OCC#CCSc1nnc(-c2cccc3ccccc23)o1)c1ccc(SC(F)(F)F)cc1 | inactive |
| Cc1cc(S(=O)(=O)Nc2ccc(C(=O)O)cc2)c(C)c(S(=O)(=O)c2ccc(Cl)cc2)c1 | 44.7 µM (active) |
| O=C(OCC#CCSc1nnc(-c2cc3ccccc3cc2O)o1)c1ccc(F)cc1 | inactive |
| O=C(OCC#CCSc1nnc(-c2cccc3ccccc23)o1)c1sc2ccccc2c1Cl | inactive |
| O=C(O)CSc1nc2ccc(NC(=O)COc3ccc(Cl)cc3)cc2s1 | 20 µM (active) |
| CN(C)[C@@H]1C(=O)C(C(=O)NCN2CCCC2)=C(O)[C@@]2(O)C(=O)C3=C(O)c4c(O)cccc4[C@@](C)(O)[C@H]3C[C@@H]12 | 1.97 µM (active) |
| O=S(=O)(Nc1ccc(O)c(NS(=O)(=O)c2ccccc2)c1)c1ccccc1 | inactive |
| O=C(OCC#CCSc1nnc(-c2cccc3ccccc23)o1)c1sc(Cl)c(Cl)c1Cl | inactive |
| CCS(=O)(=O)c1cccc(C(=O)Nc2ccc(-c3nc4ccccc4s3)c(O)c2)c1 | 15.8 µM (active) |
| O=C(Nc1ccc(C(=O)OCc2cc(=O)n3c4c(sc3n2)CCCC4)cc1)c1ccccc1 | inactive |
| COc1ccc(-c2nc(C(=O)N3CCN(C)CC3)sc2-c2ccc(OC)cc2)cc1 | inactive |
| Cc1c(Cl)cccc1NS(=O)(=O)c1ccc(NS(=O)(=O)c2ccc3c(c2)OCCO3)cc1 | 25.1 µM (active) |
| O=c1oc2ccccc2cc1-c1nnc(Nc2ccc(Cl)cc2Cl)s1 | 15.8 µM (active) |
| CCN(Cc1cccc(S(=O)(=O)O)c1)c1ccc(C(=C2C=CC(=[N+](CC)Cc3cccc(S(=O)(=O)O)c3)C=C2)c2ccc(O)cc2S(=O)(=O)O)cc1 | 3.55 µM (active) |
| N#CC(C#N)=C(N)/C(C#N)=C/c1cc(O)c(O)c(O)c1 | 31.6 µM (active) |
| CCOC(=O)c1c(-c2ccc(C)cc2)csc1NC(=O)c1cc(-c2ccc(Cl)cc2)on1 | inactive |
| O=c1oc2ccc3ccccc3c2cc1-c1nnc(Nc2ccc(Cl)cc2Cl)s1 | inactive |
| CC1(COc2ccc(C[C@H]3SC(=O)NC3=O)cc2)CCCCC1 | 4.4 µM (active) |
| Cc1ccc(S(=O)(=O)Nc2cc(SCC(=O)O)c(O)c3ccccc23)cc1[N+](=O)[O-] | 6.98 µM (active) |
